Reference: PubChem BioAssay (EPA / NIEHS)
Inconclusive results are not listed. Activity calls are given as the source filed them. The calls were made as follows, unless noted: active = hit-call score of the fitted dose curve at least 0.9, where 1 is the maximum; inactive = score below 0.9.

Experiments:
[1] = CCTE_Shafer_MEA_dev_firing_rate_mean: CCTE's Neural Network Formation Assay for Mean Firing Rate, Shafer Lab (AID 2284031);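 also: curve fitted for loss of firing so AC50 reflects decreased mean firing rate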
Summary of the method: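 Extracellular spike frequency, AUC over DIV 5–12 recordings, in rat cortical neuron MEA cultures dosed from plating; loss direction vs DMSO.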

[2] = CCTE_Shafer_MEA_dev_active_electrodes_number: CCTE's Neural Network Formation Assay for Number of Active Electrodes, Shafer Lab (AID 2284040; active = hit-call score of the fitted dose curve at least 0.9, where 1 is the maximum;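 also: potency for loss of active electrodes versus DMSO so lower counts are hits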)
Summary of the method: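 Developing rat cortical networks on MEAs, exposed DIV 0–12. Value is the AUC of active-electrode counts (≥5 spikes/min) from days 5, 7, 9, 12, relative to DMSO.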

[3] = CCTE_Shafer_MEA_dev_burst_rate: CCTE's Neural Network Formation Assay for Burst Rate, Shafer Lab (AID 2284042);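 also: potency for loss of burst rate below DMSO control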
Summary of the method: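 Primary rat cortical neurons on PEI-coated 48-well MEA plates (laminin added with cells at plating) (16 electrodes/well), exposed from plating to day 12, dosing renewed at DIV 5 and 9. Burst rate averaged over active electrodes, recorded DIV 5, 7, 9, 12, summarized as AUC; loss versus DMSO.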

[4] = CCTE_Shafer_MEA_dev_bursting_electrodes_number: CCTE's Neural Network Formation Assay for Number of Bursting Electrodes, Shafer Lab (AID 2284043; active = hit-call score of the fitted dose curve at least 0.9, where 1 is the maximum;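 also: potency is for loss of bursting electrodes relative to DMSO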)
Summary of the method: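 Rat cortical primary neurons, 48-well MEA, 16 electrodes/well; dosing DIV 0–12, re-dosed with full media change DIV 5, 9. Recordings DIV 5/7/9/12, AxIS adaptive spike detector; bursting electrode = ≥1 burst/2 min. AUC across days; loss of signal vs DMSO.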

[5] = CCTE_Shafer_MEA_dev_per_burst_interspike_interval: CCTE's Neural Network Formation Assay for Burst Interspike Interval, Shafer Lab (AID 2284044);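 also: mean spike spacing inside bursts as AUC over recordings on days 5 7 9 12; potency for a decrease of within-burst interspike interval below DMSO level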
Summary of the method: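 Mean interspike interval within single-electrode bursts, averaged over bursting electrodes, from rat cortical cultures on MEA plates recorded on days 5, 7, 9 and 12. Continuous compound exposure from plating; trapezoidal AUC fitted downward relative to DMSO.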

[6] = CCTE_Shafer_MEA_dev_burst_duration_mean: CCTE's Neural Network Formation Assay for Mean Burst Duration, Shafer Lab (AID 2284045);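 also: curve fitted for loss meaning shorter burst duration than DMSO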
Summary of the method: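 Rat cortical cultures, 1.5 x 10^5 cells/well with laminin drop; continuous dosing days 0–12, media plus treatment refreshed DIV 5, 9. AxIS adaptive spike detection; mean single-electrode burst duration, AUC over four recordings, negative direction vs DMSO.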

[7] = CCTE_Shafer_MEA_dev_inter_network_spike_interval_mean: CCTE's Neural Network Formation Assay for Mean Inter-network Spike Interval, Shafer Lab (AID 2284047)
Summary of the method: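 Primary rat cortical neurons on 16-electrode MEA wells, exposed from plating day 0 through DIV 12, compound renewed at DIV 5 and 9 media changes. Mean interval between network-spike peaks recorded DIV 5, 7, 9, 12; collapsed as trapezoidal AUC, fitted downward versus DMSO.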

[8] = CCTE_Shafer_MEA_dev_network_spike_number: CCTE's Neural Network Formation Assay for Number of Network Spikes, Shafer Lab (AID 2284048);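 also: synchronized bursts across electrodes counted on days 5 7 9 12 and integrated as AUC; fit as a loss of signal meaning fewer network spikes than DMSO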
Summary of the method: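 Rat cortical primary cultures on 48-well MEA (16 electrodes/well); continuous exposure DIV 0–12, full medium and treatment exchange DIV 5, 9. Readout: network spike count, AxIS adaptive detection, recordings DIV 5/7/9/12 collapsed to AUC; loss-of-signal fit, DMSO baseline.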

[9] = CCTE_Shafer_MEA_dev_network_spike_peak: CCTE's Neural Network Formation Assay for Mean Number of Electrodes in Network Spike, Shafer Lab (AID 2284049);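 also: fitted for loss of signal meaning fewer electrodes in network spikes than DMSO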
Summary of the method: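 Network-spike peak electrode count from recordings on days 5, 7, 9 and 12 was combined as trapezoidal area under the curve. Rat cortical cultures were treated continuously from plating, with compound renewed at each feed (DIV 5, 9); fits versus DMSO.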

[10] = CCTE_Shafer_MEA_dev_spike_duration_mean: CCTE's Neural Network Formation Assay for Mean Spike Duration, Shafer Lab (AID 2284051);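 also: mean network spike duration pooled as area under curve over DIV 5 to 12 recordings; potency for a decrease in mean network spike duration versus DMSO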
Summary of the method: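 Primary rat cortical neurons on 16-electrode MEA wells (PEI-coated, laminin in plating drop), exposed from plating through DIV 12 with compound renewed at DIV 5 and 9. Mean network-spike duration recorded DIV 5, 7, 9, 12; trapezoidal AUC across days, DMSO baseline.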

[11] = CCTE_Shafer_MEA_dev_network_spike_duration_std: CCTE's Neural Network Formation Assay for Standard Deviation of Network Spike Duration, Shafer Lab (AID 2284052);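 also: area under curve of spike duration SD across recording days 5 to 12; hits are decreases in network spike duration SD versus DMSO vehicle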
Summary of the method: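 Primary rat cortical neurons on PEI-coated 16-electrode MEA wells, exposed from plating day 0 through day 12 with compound renewed at DIV 5 and 9. Network spike duration SD recorded on days 5, 7, 9, 12, collapsed as trapezoidal AUC; loss-of-signal fit versus DMSO.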

[12] = CCTE_Shafer_MEA_dev_per_network_spike_spike_number_mean: CCTE's Neural Network Formation Assay for Mean Number of Spikes in a Network Spike, Shafer Lab (AID 2284053);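 also: fitted as decrease in spikes per network spike relative to DMSO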
Summary of the method: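 Primary rat cortical neurons on 48-well, 16-electrode MEA plates were exposed from plating to DIV 12, with dosing renewed on DIV 5 and 9. Spikes per network spike (0.05 s peak window) were recorded on DIV 5, 7, 9 and 12 and collapsed as trapezoidal AUC versus DMSO.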

[13] = CCTE_Shafer_MEA_dev_per_network_spike_spike_percent: CCTE's Neural Network Formation Assay for Percent of Spikes in a Network Spike, Shafer Lab (AID 2284054)
Summary of the method: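 Read-out: percent of spikes falling in a 0.05 s window at network-spike peak, from spontaneous MEA recordings on days 5, 7, 9 and 12; trapezoidal AUC; loss of signal versus DMSO. Rat cortical cultures, compound present throughout.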

[14] = CCTE_Shafer_MEA_dev_LDH: CCTE's Lactate Dehydrogenase Assay for Cytotoxicity in the Neural Network Formation Assay, Shafer Lab (AID 2284068; active = hit-call score of the fitted dose curve at least 0.9, where 1 is the maximum;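 also: exposure for twelve days from plating with re-dosing on DIV 5 and 9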)
Summary of the method: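 Primary rat cortical neurons were plated on PEI/laminin MEA plates and exposed from day 0 for twelve days, with compound renewed at DIV 5 and 9. Cytotoxicity was determined by spectrophotometric LDH assay relative to DMSO.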

[15] = CCTE_Shafer_MEA_dev_AB: CCTE's Alamar Blue Assay for Cytotoxicity in the Neural Network Formation Assay, Shafer Lab (AID 2284083; active = hit-call score of the fitted dose curve at least 0.9, where 1 is the maximum;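 also: twelve days of exposure from plating with re-dosing on DIV 5 and 9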)
Summary of the method: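 Primary rat cortical neurons on PEI-coated 48-well MEA plates, 1.5 x 10^5 cells/well in laminin drop; compound exposure from day 0 of plating for twelve days, renewed at medium changes on DIV 5 and 9. Viability read as resazurin reduction by fluorescence, relative to DMSO.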

[16] = CCTE_Shafer_MEA_dev_mutual_information_norm: CCTE's Neural Network Formation Assay for Mutual Information Normalization, Shafer Lab (AID 2284091);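 also: mutual information between electrodes summarised as area under curve across four recording days; potency is for a decrease in mutual information relative to DMSO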
Summary of the method: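 Neurons from rat cortex were seeded at 1.5 x 10^5 cells/well onto PEI-coated MEAs in a laminin drop, then exposed to compound from day 0 for twelve days. Network recordings on four days gave mutual information, summarised by AUC relative to DMSO.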

[17] = CCTE_Shafer_MEA_dev_correlation_coefficient_mean: CCTE's Neural Network Formation Assay for Mean Correlation Coefficient, Shafer Lab (AID 2284093);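 also: well mean pairwise spike train correlation integrated as AUC over recording days 5 to 12; potency fitted for loss of correlation relative to DMSO vehicle wells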
Summary of the method: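 Spontaneous activity recorded on days 5, 7, 9 and 12 post-plating; pairwise spike correlations are averaged across active electrodes and collapsed to an area-under-curve. Rat cortical cultures are dosed from plating through 12 days, with compound renewed at media changes.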

[18] = IUF_NPC1b_proliferation_BrdU_72hr: Leibniz Research Institute for Environmental Medicine (IUF) 72-hour Neural Progenitor Cell Bromodeoxyuridine (BrdU) Proliferation Assay (NPC1b) (AID 2284207)
Summary of the method: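 Luminescent BrdU ELISA measured DNA synthesis during the last 16 h of a 72 h exposure of primary human neural progenitor spheres grown with EGF and FGF. Signal was fitted relative to DMSO controls.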

[19] = IUF_NPC1_viability_72hr: Viability Assessment at 72 hours in the Leibniz Research Institute for Environmental Medicine (IUF) Neural Progenitor Cell Proliferation Assay (NPC1) (AID 2284209)
Summary of the method: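 Three-day continuous exposure of human neural progenitor spheres under EGF/FGF-driven proliferation; cell viability scored by alamar blue signal versus DMSO.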

[20] = CCTE_Mundy_HCI_Cortical_Synap_Neur_Matur_NeuriteSpotCountPerNeuriteLength: CCTE's Synaptogenesis and Neurite Maturation Assay in rat cortical cells for Neurite Spot Count per Neurite Length, Mundy Lab (AID 2284210)
Summary of the method: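 Read-out: synaptophysin puncta counted along MAP2-stained neurites, normalised to neurite length, by automated high-content imaging. Rat cortical cells; AraC DIV 5; chemical dosing DIV 7; termination DIV 12. DMSO baseline.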

[21] = CCTE_Mundy_HCI_Cortical_Synap_Neur_Matur_BPCount: CCTE's Synaptogenesis and Neurite Maturation Assay in rat cortical cells for Branch Point Count, Mundy Lab (AID 2284211)
Summary of the method: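 In this multiplexed morphology assay, cortical cells from rat receive chemicals at DIV 7 and are fixed at DIV 12, then immunostained and imaged; branch points are counted, with DMSO as baseline.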

[22] = CCTE_Mundy_HCI_Cortical_NOG_NeuriteCount: CCTE's Neurite Outgrowth Assay in rat cortical cells for Neurite Count, Mundy Lab (AID 2284212);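 also: cells fixed about two days after chemical exposure began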
Summary of the method: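 Rat cortical primary cells; compound added 2 h post-plating, 1/10 dilution of working solution. Anti-betaIII-tubulin/AF488 ICC; ArrayScan neurite count vs DMSO.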

[23] = CCTE_Mundy_HCI_Cortical_NOG_NeuriteLength: CCTE's Neurite Outgrowth Assay in rat cortical cells for Neurite Length, Mundy Lab (AID 2284213);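 also: neurites imaged about 48 to 50 h after chemical exposure began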
Summary of the method: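 First, rat primary cortical cells were plated and, 2 h later, given test chemical as a 1/10 dilution. Finally, βIII-tubulin immunostaining enabled automated imaging of neurite length.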

[24] = CCTE_Mundy_HCI_Cortical_Synap_Neur_Matur_NeuriteLength: CCTE's Synaptogenesis and Neurite Maturation Assay in rat cortical cells for Neurite Length, Mundy Lab (AID 2284214)
Summary of the method: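 DMSO-normalised neurite length, from high-content imaging of anti-MAP2-stained rat cortical cells fixed at DIV 12. Glia were suppressed with AraC (DIV 5) before chemical exposure from DIV 7.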

[25] = CCTE_Mundy_HCI_Cortical_Synap_Neur_Matur_SynapseCount: CCTE's Synaptogenesis and Neurite Maturation Assay in rat cortical cells for Synapse Count, Mundy Lab (AID 2284218)
Summary of the method: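 Endpoint: synapses/neuron by HCI (synaptophysin puncta on MAP2-labelled neurites, Hoechst nuclei). Rat primary cortical cells, AraC DIV 5, dosed DIV 7, fixed DIV 12; DMSO negative control.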

[26] = CCTE_Mundy_HCI_hN2_NOG_NeuriteCount: CCTE's Neurite Outgrowth Assay in human hN2 cells for Neurite Count, Mundy Lab (AID 2284219; active = hit-call score of the fitted dose curve at least 0.9, where 1 is the maximum)
Summary of the method: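 In this morphology assay, hNP1-derived neurons received test chemical 2 h post-plating and were fixed two days later in warm paraformaldehyde/sucrose containing Hoechst 33342. Neurites, labelled by rabbit anti-βIII-tubulin (1:800) and Alexa Fluor-488 (1:500), were counted automatically.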

[27] = CCTE_Mundy_HCI_hN2_NOG_NeuriteLength: CCTE's Neurite Outgrowth Assay in human hN2 cells for Neurite Length, Mundy Lab (AID 2284220; active = hit-call score of the fitted dose curve at least 0.9, where 1 is the maximum)
Summary of the method: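 Read-out is neurite length from high-content imaging of βIII-tubulin/Alexa Fluor-488-labelled neurons, referenced to DMSO controls.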

[28] = CCTE_Mundy_HCI_hN2_NOG_NeuronCount: CCTE's Neurite Outgrowth Assay in human hN2 cells for Neuron Count, Mundy Lab (AID 2284221; active = hit-call score of the fitted dose curve at least 0.9, where 1 is the maximum)
Summary of the method: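 Read-out is the number of betaIII-tubulin-positive neurons imaged by automated high-content analysis, with DMSO as negative control.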

[29] = CCTE_Mundy_HCI_Cortical_Synap_Neur_Matur_NeuriteCount: CCTE's Synaptogenesis and Neurite Maturation Assay in rat cortical cells for Neurite Count, Mundy Lab (AID 2284222)
Summary of the method: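 Rat primary cortical cells; AraC added at DIV 5, chemicals dosed with media change at DIV 7 through DIV 12. MAP2/synaptophysin/Hoechst immunostaining, high-content imaging of neurite number; fitted relative to DMSO.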

[30] = CCTE_Mundy_HCI_Cortical_Synap_Neur_Matur_CellBodySpotCount: CCTE's Synaptogenesis and Neurite Maturation Assay in rat cortical cells for Cell Body Spot Count, Mundy Lab (AID 2284223)
Summary of the method: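 High-content imaging counts synaptophysin puncta on neuronal cell bodies per neuron after MAP2/synaptophysin immunostaining. Rat primary cortical cells, glia arrested with AraC at DIV 5, were exposed DIV 7–12; signal decrease measured against DMSO.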

Measured: AC50

O=[As]O
active: [1] 2140 nM | [2] 1410 nM | [3] 2420 nM | [4] 1230 nM | [5] 2430 nM | [6] 2500 nM | [8] 1280 nM | [9] 1670 nM | [10] 1140 nM | [11] 1080 nM | [12] 1140 nM | [13] 1140 nM | [14] 1090 nM | [15] 1820 nM | [16] 1150 nM | [17] 996 nM | [18] 2030 nM | [19] 2960 nM | [21] 5000 nM | [22] 3320 nM | [23] 2480 nM | [24] 6450 nM | [25] 5000 nM | [26] 6150 nM | [27] 5090 nM | [28] 4470 nM | [29] 4430 nM | [30] 5000 nM
inactive: [7] | [20]
